PubChem BioAssay AID1159580 (chemical genetic matrix, 2015)
Values joined by “and” are separate entries in the source; they are usually repeats but may differ in a detail not shown here. Identical values can stand only once. The campaign covered roughly 5,500 compounds. About 2,000 (36%) were called active. Roughly 18% stayed inconclusive and do not appear here. No stated cut-off is given here; in the data, active means normalized growth mostly below about 0.91 (no sharp cut-off); inconclusive means no clear call, values can overlap the other calls; inactive means mostly above about 0.92. The list shows a part of the results.

Assay: chemical genetic growth profiling, strain panel (AID 1159580);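 further: tested at 20 µM; growth read once vehicle control cultures reached saturation at 30 °C; 1 = growth at the plate median or of vehicle wells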
Details: growth OD
[1] = S. cerevisiae deletion strains, locus YAL013W, strain DEP1, stronger effect = lower value
[2] = S. cerevisiae deletion strains, locus YBR229C, strain ROT2, stronger effect = lower value
[3] = S. cerevisiae deletion strains, locus YDL101C, strain DUN1, stronger effect = lower value
[4] = S. cerevisiae deletion strains, locus YDR150W, strain NUM1, stronger effect = lower value
[5] = S. cerevisiae deletion strains, locus YEL061C, strain CIN8, stronger effect = lower value
[6] = S. cerevisiae deletion strains, locus YHR030C, strain SLT2, stronger effect = lower value
[7] = S. cerevisiae deletion strains, locus YJR043C, strain POL32, stronger effect = lower value
[8] = S. cerevisiae deletion strains, locus YKL190W, strain CNB1, stronger effect = lower value
[9] = S. cerevisiae deletion strains, locus YLR039C, strain RIC1, stronger effect = lower value
[10] = S. cerevisiae deletion strains, locus YLR262C, strain YPT6, stronger effect = lower value
[11] = S. cerevisiae deletion strains, locus YNL153C, strain GIM3, stronger effect = lower value
[12] = S. cerevisiae deletion strains, locus YPL241C, strain CIN2, stronger effect = lower value
[13] = S. cerevisiae strains, strain wild type, stronger effect = lower value

Measured: normalized growth

CC(C)C1=CC2=CCC3[C@](C)(CCC[C@]3(C)C(=O)O)C2CC1 (stereo partly drawn)
0.996 (inactive) and 0.843 (active): [6]
inactive: [1] 0.957 | S. cerevisiae deletion strains, locus YBR021W, strain FUR4, stronger effect = lower value 1.03 | [2] 0.935 | S. cerevisiae deletion strains, locus YCL029C, strain bik1, stronger effect = lower value 0.995 | S. cerevisiae deletion strains, locus YDL035C, strain GPR1, stronger effect = lower value 0.918 | S. cerevisiae deletion strains, locus YDL074C, strain BRE1, stronger effect = lower value 0.923 | [3] 0.946 | S. cerevisiae deletion strains, locus YDL134C, strain PPH21, stronger effect = lower value 0.935 | S. cerevisiae deletion strains, locus YDL185W, strain tfp1, stronger effect = lower value 0.975 | S. cerevisiae deletion strains, locus YDL192W, strain arf1, stronger effect = lower value 0.939 | S. cerevisiae deletion strains, locus YDR101C, strain arx1, stronger effect = lower value 1.05 | [4] 0.981 | S. cerevisiae deletion strains, locus YDR318W, strain mcm21, stronger effect = lower value 0.925 | S. cerevisiae deletion strains, locus YDR388W, stronger effect = lower value 0.981 | S. cerevisiae deletion strains, locus YDR502C, strain sam2, stronger effect = lower value 0.952 | [5] 0.97 | S. cerevisiae deletion strains, locus YER110C, stronger effect = lower value 0.99 | S. cerevisiae deletion strains, locus YER155C, strain BEM2, stronger effect = lower value 1.02 | S. cerevisiae deletion strains, locus YER167W, strain BCK2, stronger effect = lower value 0.994 | S. cerevisiae deletion strains, locus YGL078C, strain dbp3, stronger effect = lower value 0.978 | S. cerevisiae deletion strains, locus YGL086W, strain mad1, stronger effect = lower value 1.02 | S. cerevisiae deletion strains, locus YGL248W, strain PDE1, stronger effect = lower value 0.928 | S. cerevisiae deletion strains, locus YGR135W, strain pre9, stronger effect = lower value 0.94 | S. cerevisiae deletion strains, locus YGR252W, strain gcn5, stronger effect = lower value 0.986 | S. cerevisiae deletion strains, locus YHR079C, strain IRE1 (second series), stronger effect = lower value 0.974 | S. cerevisiae deletion strains, locus YHR094C, strain hxt1, stronger effect = lower value 0.976 | S. cerevisiae deletion strains, locus YHR129C, strain ARP1, stronger effect = lower value 0.967 | S. cerevisiae deletion strains, locus YHR200W, strain rpn10, stronger effect = lower value 0.995 | S. cerevisiae deletion strains, locus YIL066C, strain RNR3, stronger effect = lower value 0.937 | S. cerevisiae deletion strains, locus YIL073C, strain SPO22, stronger effect = lower value 0.902 | S. cerevisiae deletion strains, locus YIL125W, strain kgd1, stronger effect = lower value 1 | S. cerevisiae deletion strains, locus YIR030C, strain dcg1, stronger effect = lower value 0.974 | S. cerevisiae deletion strains, locus YJL134W, strain LCB3, stronger effect = lower value 0.977 | S. cerevisiae deletion strains, locus YJL168C, strain set2, stronger effect = lower value 0.977 | S. cerevisiae deletion strains, locus YJL187C, strain SWE1 (second series), stronger effect = lower value 0.96 | [7] 1.02 | S. cerevisiae deletion strains, locus YJR066W, strain TOR1, stronger effect = lower value 0.857 | S. cerevisiae deletion strains, locus YKL009W, strain mrt4, stronger effect = lower value 0.958 | S. cerevisiae deletion strains, locus YKL068W, stronger effect = lower value 0.971 | S. cerevisiae deletion strains, locus YKL085W, strain MDH1 (second series), stronger effect = lower value 0.966 | S. cerevisiae deletion strains, locus YKL085W, strain MDH1, stronger effect = lower value 0.966 | [8] 0.958 | S. cerevisiae deletion strains, locus YKR001C, strain vps1, stronger effect = lower value 1.01 | S. cerevisiae deletion strains, locus YLR058C, strain SHM2, stronger effect = lower value 0.944 | S. cerevisiae deletion strains, locus YLR102C, strain apc9, stronger effect = lower value 0.985 | S. cerevisiae deletion strains, locus YLR113W, strain HOG1, stronger effect = lower value 0.859 | S. cerevisiae deletion strains, locus YLR268W, strain sec22, stronger effect = lower value 1.01 | S. cerevisiae deletion strains, locus YLR330W, strain CHS5, stronger effect = lower value 0.984 | S. cerevisiae deletion strains, locus YLR342W, strain FKS1 (second series), stronger effect = lower value 0.859 | S. cerevisiae deletion strains, locus YLR371W, strain rom2, stronger effect = lower value 0.992 | S. cerevisiae deletion strains, locus YML016C, strain PPZ1, stronger effect = lower value 0.966 | S. cerevisiae deletion strains, locus YML032C, strain rad52, stronger effect = lower value 0.949 | S. cerevisiae deletion strains, locus YML124C, strain tub3, stronger effect = lower value 0.979 | S. cerevisiae deletion strains, locus YMR078C, strain ctf18, stronger effect = lower value 0.974 | S. cerevisiae deletion strains, locus YMR223W, strain ubp8, stronger effect = lower value 0.923 | S. cerevisiae deletion strains, locus YNL067W, strain RPL9B, stronger effect = lower value 0.972 | [11] 0.967 | S. cerevisiae deletion strains, locus YNL183C, strain NPR1, stronger effect = lower value 0.894 | S. cerevisiae deletion strains, locus YNL233W, strain BNI4, stronger effect = lower value 0.987 | S. cerevisiae deletion strains, locus YNL250W, strain rad50, stronger effect = lower value 0.963 | S. cerevisiae deletion strains, locus YNL271C, strain bni1, stronger effect = lower value 0.963 | S. cerevisiae deletion strains, locus YNL298W, strain CLA4, stronger effect = lower value 0.995 | S. cerevisiae deletion strains, locus YNL307C, strain MCK1, stronger effect = lower value 0.945 | S. cerevisiae deletion strains, locus YNR052C, strain pop2, stronger effect = lower value 0.95 | S. cerevisiae deletion strains, locus YOL006C, strain TOP1, stronger effect = lower value 0.937 | S. cerevisiae deletion strains, locus YOL012C, strain htz1 1.21 | S. cerevisiae deletion strains, locus YOL147C, strain pex11, stronger effect = lower value 0.987 | S. cerevisiae deletion strains, locus YOR061W, strain CKA2, stronger effect = lower value 0.921 | S. cerevisiae deletion strains, locus YOR069W, strain VPS5, stronger effect = lower value 0.972 | S. cerevisiae deletion strains, locus YOR136W, strain idh2, stronger effect = lower value 0.999 | S. cerevisiae deletion strains, locus YOR144C, strain elg1, stronger effect = lower value 0.982 | S. cerevisiae deletion strains, locus YOR316C, strain cot1, stronger effect = lower value 0.979 | [12] 0.967 | S. cerevisiae deletion strains, locus YPR119W, strain clb2, stronger effect = lower value 0.977 | S. cerevisiae deletion strains, locus YPR141C, strain kar3, stronger effect = lower value 0.958 | S. cerevisiae deletion strains, locus YPR163C, strain tif3, stronger effect = lower value 0.976 | S. cerevisiae deletion strains, locus YPR167C, strain met16, stronger effect = lower value 0.98 | S. cerevisiae deletion strains, strain wtn01, stronger effect = lower value 1.06 | [13] 0.962
0.782 (active) and 0.89 (inactive): S. cerevisiae deletion strains, locus YJL095W, strain BCK1, stronger effect = lower value
active: S. cerevisiae deletion strains, locus YDR162C, strain NBP2, stronger effect = lower value 0.724 | S. cerevisiae deletion strains, locus YHR079C, strain IRE1, stronger effect = lower value 0.851 | [9] 0.637 | [10] 0.542 | S. cerevisiae deletion strains, locus YLR418C, strain cdc73, stronger effect = lower value 0.781 | S. cerevisiae deletion strains, locus YMR307W, strain GAS1, stronger effect = lower value 0.502 | S. cerevisiae deletion strains, locus YOR184W, strain ser1, stronger effect = lower value 0.801 | S. cerevisiae deletion strains, locus YOR231W, strain MKK1, stronger effect = lower value 0.859 | S. cerevisiae deletion strains, locus YPL256C, strain CLN2, stronger effect = lower value 0.824

O=C(O)CC(CC(=O)O)c1ccc(C(F)(F)F)cc1
inactive: [1] 0.994 | [2] 1 | S. cerevisiae deletion strains, locus YCL061C, strain MRC1, stronger effect = lower value 0.981 | [3] 0.999 | [4] 0.938 | [5] 1.01 | S. cerevisiae deletion strains, locus YGR078C, strain PAC10, stronger effect = lower value 0.993 | S. cerevisiae deletion strains, locus YGR229C, strain SMI1, stronger effect = lower value 0.985 | [6] 1.03 | S. cerevisiae deletion strains, locus YHR087W, strain rtc3, stronger effect = lower value 1 | [7] 0.991 | S. cerevisiae deletion strains, locus YJR075W, strain HOC1, stronger effect = lower value 0.993 | [8] 1 | [9] 1.02 | S. cerevisiae deletion strains, locus YLR058C, strain SHM2 (second series), stronger effect = lower value 0.999 | S. cerevisiae deletion strains, locus YLR085C, strain ARP6, stronger effect = lower value 1.02 | [10] 1.01 | S. cerevisiae deletion strains, locus YML094W, strain GIM5, stronger effect = lower value 1.02 | S. cerevisiae deletion strains, locus YMR219W, strain ESC1, stronger effect = lower value 0.999 | S. cerevisiae deletion strains, locus YMR263W, strain SAP30, stronger effect = lower value 0.993 | [11] 0.99 | S. cerevisiae deletion strains, locus YNL298W, strain CLA4 (second series), stronger effect = lower value 1.04 | S. cerevisiae deletion strains, locus YNL322C, strain KRE1, stronger effect = lower value 1.01 | S. cerevisiae deletion strains, locus YNR030W, strain Alg12, stronger effect = lower value 1.02 | S. cerevisiae deletion strains, locus YPL055C, strain LGE1, stronger effect = lower value 0.918 | [12] 1.04 | S. cerevisiae deletion strains, locus YPR135W, strain CTF4, stronger effect = lower value 0.963 | [13] 0.995
